This note sets out measurements from PubChem BioAssay.

The structures appear in SMILES notation. Values joined by “and” are separate entries in the source; they are usually repeats but may differ in a detail not shown here. Identical values can stand only once. This is one part of the list. Active and inactive are the calls of the source. Unless noted, no rule for the calls is given here.

A short description of assay [1]: Brca1-Bard1 BiLC signal decrease – luminescence, single concentration, counter-screen for Mdm2/MdmX interaction inhibitor project, confirmation (AID 504668). The conditions noted are these: Brca1/Bard1 bimolecular luciferase complementation counterscreen, at 8 µM, stronger effect = higher value. Background: A counterscreen serves to expose hits that act by an unwanted route or on another target.

The nature of assay [2]: apoptosome-driven caspase-3 activation blockers – biochemical, fluorescence, DEVD-Rh110, 20 µM, confirmation (AID 504614;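 active = mean inhibition of at least 40% at 20 µM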;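 also: plate controls were DMSO wells for no effect and DEVD-CHO caspase inhibitor control wells for full effect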). The conditions noted are these: reconstituted apoptosome, caspase-3 DEVD-Rh110 fluorescence; at 20 µM; stronger effect = higher value.
A short description of assay [3]: detection-step artefacts after completed caspase reaction – biochemical, fluorescence, Rh110, 20 µM, artefact control for Apaf-1 inhibitor project, confirmation (AID 504615;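 active = signal rise of 40% or more at 20 µM, treated as a fluorescence artifact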). The conditions noted are these: quenched caspase reaction, at 20 µM, stronger effect = higher value.
In assay [4] the target is COP9 signalosome complex subunit 5 (Homo sapiens) (UniProt Q92905). Put plainly: blockers of CSN-driven cullin deneddylation – biochemical, fluorescence polarization, single concentration, SCF-Nedd8OG substrate, confirmation (AID 720654; in the data active = inhibition above about 50%;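 also: 0% = DMSO with enzyme and 100% = no enzyme wells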). Conditions: Csn5 deneddylation of SCF-Nedd8OG, 90 min, at 16.6 µM, stronger effect = higher value. For orientation: In fluorescence polarisation assays a small probe gives low polarisation when free and higher when bound to something large.
COP9 signalosome complex subunit 5 (Homo sapiens), sequence (Q92905 whole entry, looked up, one chain of several): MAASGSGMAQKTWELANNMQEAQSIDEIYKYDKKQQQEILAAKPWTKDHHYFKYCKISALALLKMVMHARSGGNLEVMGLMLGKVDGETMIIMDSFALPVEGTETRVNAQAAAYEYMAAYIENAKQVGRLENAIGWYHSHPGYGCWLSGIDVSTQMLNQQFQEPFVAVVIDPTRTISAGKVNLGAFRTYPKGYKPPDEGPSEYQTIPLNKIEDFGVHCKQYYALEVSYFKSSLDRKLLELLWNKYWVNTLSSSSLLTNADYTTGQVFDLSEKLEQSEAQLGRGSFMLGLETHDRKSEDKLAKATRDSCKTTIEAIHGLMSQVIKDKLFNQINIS

Assay [5] concerns the target 72 kDa type IV collagenase (Homo sapiens) (UniProt P08253). Put plainly: human MMP-2 inhibitors, single-point check – biochemical, fluorescence, single concentration, counter-screen for CSN deneddylation inhibitor project, confirmation (AID 720655;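 active = corrected plate-normalized z-score of 5 or more, or -5 or less, or inhibition of 15% or more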;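 also: plate controls were DMSO wells with enzyme for no effect and buffer wells lacking MMP-2 for full effect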). Conditions: recombinant MMP-2, FRET substrate fluorescence, 60 min; at 16.6 µM.
Another assay concerns the target Prothrombin (Bos taurus) (UniProt P00735). The experiment in a line: thrombin cleavage blockers, FP readout – biochemical, fluorescence polarization, single concentration, counter-screen for CSN deneddylation inhibitor project, confirmation (AID 720656;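 active = inhibition at or above a set limit, with a fluorescence interference ratio between 0.5 and a set maximum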). The conditions noted are these: bovine thrombin cleavage of Ub4-pepOG, at 16.6 µM, stronger effect = higher value.
A short description of assay [6]: fluorescence interference of Apaf-1 inhibitor hits, dose response, artefact control for Apaf-1 inhibitor project (AID 588538). Conditions: fluorescence interference counterscreen, Apaf-1 assay format.
A short description of assay [7]: inhibition of PEG-3 promoter luciferase signal – cell-based, HeLa, luciferase reporter, single concentration, confirmation (AID 602417;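 active = at 20 µM dose, 40% or more inhibition averaged across four replicates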). The conditions noted are these: HeLa PEG-Prom luciferase reporter, luminescence, overnight; at 20 µM; stronger effect = higher value. (In general: Reporter assays use an easily measured gene product as a stand-in for the process of interest.)

Assay [8] has as its target PEG-3 (UniProt Q6IN02). The experiment in a line: inhibition of PEG-3 promoter-driven reporter – cell-based, HeLa, luciferase, CREF/GAPDH counter-screen panel, dose response (AID 624167). Conditions: CREF/GAPDH counter-screens; HeLa PEG-Prom luciferase reporter, overnight, run 1, dose range 1, at 100 µM (top of the series) unless noted.
Assay [9] addresses PEG-3 (UniProt Q6IN02). Described as above. Conditions: CREF/GAPDH counter-screens; HeLa PEG-Prom luciferase reporter, overnight, run 2, dose range 1, at 100 µM (top of the series) unless noted.
Assay [10] can be described thus: HIF-2a driven luciferase blockers, single dose – luminescence, 786-0 RCC cells, confirmation (AID 651580;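 active = mean inhibition across four replicates of at least 40 percent at the single tested concentration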). Conditions: HIF-2a luciferase reporter luminescence, overnight, at 18.8 µM, stronger effect = higher value.
The nature of assay [11]: HIF-1a luciferase reporter signal reduction – MiaPaCa-2 cells, single concentration, counter-screen for HIF-2a inhibitor project, confirmation (AID 651589;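 active = mean inhibition of the reporter signal across four replicates at the single tested dose of 50% or more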). Conditions: MiaPaCa-2 HIF-1a luciferase reporter, desferoxamine, overnight; at 18.8 µM; stronger effect = higher value.

Prothrombin (Bos taurus), sequence (P00735 whole entry, looked up): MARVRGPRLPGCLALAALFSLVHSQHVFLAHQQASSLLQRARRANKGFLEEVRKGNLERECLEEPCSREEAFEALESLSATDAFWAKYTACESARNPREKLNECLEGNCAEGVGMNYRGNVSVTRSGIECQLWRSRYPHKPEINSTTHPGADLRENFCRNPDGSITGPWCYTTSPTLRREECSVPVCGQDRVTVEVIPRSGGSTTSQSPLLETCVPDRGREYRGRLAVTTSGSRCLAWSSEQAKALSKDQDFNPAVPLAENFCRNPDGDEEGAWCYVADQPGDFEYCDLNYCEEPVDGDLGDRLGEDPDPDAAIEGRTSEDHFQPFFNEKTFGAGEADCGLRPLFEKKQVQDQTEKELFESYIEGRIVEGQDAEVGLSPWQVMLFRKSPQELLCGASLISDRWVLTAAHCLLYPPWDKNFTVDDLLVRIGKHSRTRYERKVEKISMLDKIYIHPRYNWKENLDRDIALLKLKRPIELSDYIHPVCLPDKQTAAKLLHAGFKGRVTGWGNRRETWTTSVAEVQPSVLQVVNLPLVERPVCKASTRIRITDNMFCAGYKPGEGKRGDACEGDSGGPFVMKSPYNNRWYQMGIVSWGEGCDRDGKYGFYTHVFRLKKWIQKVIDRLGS
PEG-3, sequence (Q6IN02 whole entry, looked up): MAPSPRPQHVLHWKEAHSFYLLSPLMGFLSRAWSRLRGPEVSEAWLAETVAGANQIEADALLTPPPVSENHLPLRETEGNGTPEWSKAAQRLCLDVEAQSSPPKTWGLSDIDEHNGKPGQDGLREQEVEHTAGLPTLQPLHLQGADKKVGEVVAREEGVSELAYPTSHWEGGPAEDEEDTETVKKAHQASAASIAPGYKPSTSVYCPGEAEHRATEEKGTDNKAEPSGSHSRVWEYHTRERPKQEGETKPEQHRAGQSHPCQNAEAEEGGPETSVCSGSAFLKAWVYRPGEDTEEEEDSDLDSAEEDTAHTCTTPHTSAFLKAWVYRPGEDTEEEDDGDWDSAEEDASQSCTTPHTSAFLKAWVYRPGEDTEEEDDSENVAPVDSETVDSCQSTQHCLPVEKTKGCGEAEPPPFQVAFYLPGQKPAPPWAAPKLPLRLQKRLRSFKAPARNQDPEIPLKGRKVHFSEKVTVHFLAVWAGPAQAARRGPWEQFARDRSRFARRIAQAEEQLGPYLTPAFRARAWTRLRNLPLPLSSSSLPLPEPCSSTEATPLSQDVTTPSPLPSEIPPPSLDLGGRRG
72 kDa type IV collagenase (Homo sapiens), sequence (P08253 whole entry, looked up): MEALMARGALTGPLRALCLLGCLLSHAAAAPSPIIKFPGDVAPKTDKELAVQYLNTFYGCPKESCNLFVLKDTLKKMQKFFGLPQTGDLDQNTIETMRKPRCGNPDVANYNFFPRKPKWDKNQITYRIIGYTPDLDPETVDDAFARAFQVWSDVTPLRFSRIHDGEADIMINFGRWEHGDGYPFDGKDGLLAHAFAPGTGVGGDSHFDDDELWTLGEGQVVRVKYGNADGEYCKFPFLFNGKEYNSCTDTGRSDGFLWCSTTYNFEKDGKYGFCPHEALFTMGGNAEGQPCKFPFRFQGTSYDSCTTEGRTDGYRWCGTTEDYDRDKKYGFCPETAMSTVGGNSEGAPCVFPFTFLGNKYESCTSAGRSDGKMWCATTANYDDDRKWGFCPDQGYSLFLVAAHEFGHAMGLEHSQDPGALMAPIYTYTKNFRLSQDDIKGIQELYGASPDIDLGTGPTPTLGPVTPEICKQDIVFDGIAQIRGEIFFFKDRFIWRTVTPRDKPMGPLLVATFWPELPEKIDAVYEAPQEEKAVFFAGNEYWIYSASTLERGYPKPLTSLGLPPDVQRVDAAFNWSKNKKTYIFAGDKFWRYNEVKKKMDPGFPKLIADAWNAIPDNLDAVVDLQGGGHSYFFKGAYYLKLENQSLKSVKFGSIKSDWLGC

On to `COc1ccc(Nc2ccnc3ccccc23)cc1`, for which the inhibition (commonly the drop in the measured response relative to a control, in per cent) in assay [1] was 33.7% (active). Consider `N=c1c2c(-c3ccccc3)c(-c3ccccc3)n(Cc3ccco3)c2ncn1Cc1ccco1`, for which the inhibition in assay [1] is 31.4% (active). `C#CCn1c(=NC(=O)c2ccc(S(=O)(=O)N3CCc4ccccc4C3)cc2)sc2cc(S(N)(=O)=O)ccc21`: the inhibition in [1] is 23% (active). In the case of `Cc1ccc(N=C2NC(=O)/C(=C/C=C/c3ccco3)S2)cc1C`, the inhibition in assay [2] was 26.1% (inactive); in assay [4], 25.6% (inactive); in assay [5] it was 13.5% (inactive); with Prothrombin (Bos taurus), 7.38% (inactive). The activation (fluorescence interference) in [3] is 20.6% (inactive). With `Oc1ccccc1CNc1ccc(Br)cn1`, the inhibition in assay [1] is 28.8% (active). Regarding `CCS(=O)(=O)c1ccc(N=Nc2ccc(O)c3ncccc23)c(OC)c1`, the inhibition in assay [1] is 31.8% (active). Still for that read-out and setting: in the case of `O=C(c1ccco1)N1CCN(C(=O)C2CCCc3c2[nH]c2ccc(Cl)cc32)CC1` (centres undefined) it was 28.5% (active); in that of `CCOc1cccc2sc(NC(=O)CCS(=O)(=O)c3ccccc3)nc12`, 35.4% (active). On to `COc1ccccc1-c1cc(C(F)(F)F)nc(S(=O)(=O)CCCC(=O)Nc2cc(C)on2)n1`, for which the inhibition in assay [1] is 32.8% (active).

Consider `CCOc1ccc(C(=O)N/N=C(\c2ccccc2)c2ccccn2)cc1`, for which the inhibition in assay [1] was 30.1% (active).

`CCCCC(=O)NC(c1ccco1)c1cc(Cl)c2cccnc2c1O` (centres undefined): the inhibition in assay [1] is 28.6% (active). `CCOc1ccc2nc(NC3=NC(c4ccc(OC)cc4)CC(=O)N3)nc(C)c2c1` (centres undefined): in [1], the inhibition was 30.6% (active). For `CCCCCCCCn1c2c(c(=N)c3ccccc31)CCC2`, the inhibition in assay [1] is 27.2% (active).

For the molecule `Cc1ccc(S(=O)(=O)Nc2cc(-c3nn(C)c(=O)c4ccccc34)ccc2N2CCOCC2)cc1`, the inhibition in assay [1] is 29.6% (active). Consider `C/C(=N\NC(=O)c1ccc(Cl)c(Cl)c1)c1ccccn1`, for which, in [1], the inhibition is 25.9% (active). Take `Cc1ccn2c(Nc3ccccc3C)c(-c3ccccn3)nc2c1`: the inhibition in assay [1] was 31.7% (active).

Regarding `COc1cc(/C=C/C(=O)c2ccc(O)cc2)ccc1OCC#N`, the inhibition in assay [1] was 35.9% (active). Still for that read-out and setting: in the case of `CC(C)(C)N1C(=O)[C@H]2[C@@H](c3ccc(Br)cc3)N3C(=O)N(c4ccc(Br)cc4)C(=O)[C@@]3(Cc3ccccc3)[C@H]2C1=O` it was 35.6% (active); in that of `COc1cc(Br)cc(/C=N/NC(=O)Cc2ccc(C(F)(F)F)cc2[N+](=O)[O-])c1O`, 32.8% (active).

Consider `Cc1nc(SCC(=O)Nc2ccc(S(=O)(=O)N3CCOCC3)cc2)c2c(C)c(C)sc2n1`, for which the inhibition in assay [1] was 28.6% (active). Consider `Cc1ccc2nc(-c3ccccn3)c(Nc3ccccc3C)n2c1`, for which, in assay [1], the inhibition is 35.8% (active). Consider `Cc1cc(Br)cc(/C=N/NC(=O)c2ccc3c(c2)OCO3)c1O`, for which the inhibition in [1] was 33% (active). For the molecule `C1CCC(C(CC2CCCCN2)C2CCCCC2)CC1` (centres undefined), the inhibition in assay [1] is 35.2% (active) and 23.8% (active). The same measure, in the same setting: in the case of `N#C/C(=N/Nc1ccc(OC(F)(F)F)cc1)C(N)=S` it was 35% (active). For `O=C(CCNS(=O)(=O)c1ccccc1)NCCSc1ccc(Br)cc1`, the inhibition in assay [2] was 40% (active). For the same molecule, the activation (fluorescence interference) in assay [3] was 5.12% (inactive). Further, the IC50 (usually the concentration that gives 50% inhibition) in [6] was > 100 µM (inactive). For `CC(=O)c1ccc(NC(=O)c2cc(CC(C)C)nc3ccccc23)cc1`, in assay [1], the inhibition is 33.6% (active). Turning to `COc1cccc(/C=C2\SC(=S)N(CCC(=O)NCCc3ccc(O)cc3)C2=O)c1`, the inhibition in [1] is 35.4% (active). For `CCn1cc(CN2CCC(C(=O)Nc3cccc(-c4cccc(Cl)c4)c3)CC2)c(C)n1`, the inhibition was 12.8% (inactive) in assay [2], 95.8% (active) in [7], 98.4% in the assay with PEG-3 [8] and 101% in the assay with PEG-3 [9]. In addition, in [3], the activation (fluorescence interference) is 5.12% (inactive).

On to `CC(C)Cn1c(N)c(C(=O)NCc2cccs2)c2nc3ccccc3nc21`, for which the inhibition was 38.4% (inactive) in assay [2], 99.2% (active) in assay [4], 1.55% (inactive) in assay [5] and -0.76% (inactive) in the assay with Prothrombin (Bos taurus). In addition, in assay [3], the activation (fluorescence interference) is 5.03% (inactive).

Regarding `C/C(=N\NC(=O)C1CCCN(S(=O)(=O)c2ccccc2)C1)c1ccccn1` (centres undefined), the inhibition in [1] is 35.2% (active). For the molecule `O=C(CCl)N1N=C(c2ccco2)CC1c1ccco1` (centres undefined), the inhibition in assay [1] was 31.2% (active). With `COCCNC(=O)Nc1ccc2nc(-c3ccco3)c(-c3ccco3)nc2c1`, the inhibition in assay [2] was 40.9% (active); in [10], -38.7% (inactive); in assay [11], 8.69% (inactive). In assay [3], the activation (fluorescence interference) is -1.4% (inactive). Besides, the IC50 in assay [6] was > 100 µM (inactive).

With `COC(=O)c1ccc(Sc2nnnn2-c2ccccc2)c([N+](=O)[O-])c1`, the inhibition in [1] is 23% (active).

For `CCn1c(SCc2c(Cl)cccc2Cl)nc2nc3c(cc2c1=O)CCCC3`, the inhibition in [1] is 35.8% (active).

Turning to `N#Cc1ccc(NC(=O)Nc2ccc(Oc3ccc(NC(=O)Nc4ccc(C#N)cc4)cc3)cc2)cc1`, the inhibition in [1] is 35.1% (active). In the case of `CC(=O)N(C(C)=O)c1ncc2c([nH]c3ccccc32)c1C#N`, in [1], the inhibition was 33.1% (active).
